Experimental data taken from PubChem BioAssay (Tox21).
Where “and” joins values, the source holds several entries; their conditions need not be identical. Identical values can stand only once. Inconclusive results are not listed. Where a call stands in place of a potency, no number is given. A structure can be active in one record and inactive in another. Calls of active or inactive are those of the source. Calls come from the whole dose curve; as a rule, active = well fitted curve in the direction sought with a large enough effect in the repeat runs; inconclusive = weak or mixed curves; inactive = no such curve, though single readings can be large; an effect the other way counts as inactive or inconclusive.

Assay: qHTS RealTime-Glo MT Cell Viability Assay in HepG2 cells - 32 hour (AID 1224877); note: nearly all actives have a fitted effect of over 55% in size
Details: RealTime-Glo luminescence; series mostly up to 76.8 µM
How it was run: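 Cell number in HepG2 cultures estimated from NanoLuc luminescence generated by metabolic reduction of a prosubstrate by living cells. The homogeneous, nonlytic format allowed repeated reads at 0, 8, 16, 24, 32 and 40 h of compound exposure.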
Potency is the fitted concentration of half-maximal effect.

SMILES | Potency
Nc1ccc(Cl)cc1N | inactive
O=[N+]([O-])c1ccc(O)c([N+](=O)[O-])c1 | inactive
C=C(C)C(=O)OCC1CO1 (centres undefined) | inactive
c1ccc(P(c2ccccc2)c2ccccc2)cc1 | inactive
Clc1nc(Cl)nc(Cl)n1 | inactive
CCC(C)(c1ccc(O)cc1)c1ccc(O)cc1 | inactive
Nc1cccnc1 | inactive
Cc1c(COC(=O)[C@@H]2[C@H](/C=C(\Cl)C(F)(F)F)C2(C)C)cccc1-c1ccccc1 | inactive
CCCCCc1cc(O)cc(O)c1 | inactive and 49 µM (active)
Oc1ccc(-c2ccccc2)cc1 | inactive
CN(C)C(=O)Nc1ccc(Cl)cc1 | inactive
Oc1cc(Cl)ccc1Cl | inactive
Oc1c(Cl)c(Cl)c(Cl)c(Cl)c1Cl | inactive
S=C1NCCN1 | inactive
Cc1ccc(N)c(N)c1 | inactive
CC(C)(C)c1ccccc1O | inactive
Nc1ccncc1 | inactive
O=Cc1ccco1 | inactive

SMILES | Potency
Cc1ccc2c(c1N)C(=O)c1ccccc1C2=O | inactive
CCOc1cc(Oc2ccc(C(F)(F)F)cc2Cl)ccc1[N+](=O)[O-] | inactive
ClC1C(Cl)C(Cl)C(Cl)C(Cl)C1Cl (centres undefined) | inactive
CC(C)NC(C)C | inactive
CC(C)=CC1C(C(=O)OCc2coc(Cc3ccccc3)c2)C1(C)C (centres undefined) | inactive
Brc1ccc(Oc2cc(Br)c(Br)cc2Br)c(Br)c1 | inactive
Cc1cccc(N)c1N | inactive
CN(C)c1ccc(C(=O)c2ccc(N(C)C)cc2)cc1 | inactive
C#C[C@]1(O)CC[C@H]2[C@@H]3CCC4=CC(=O)CC[C@]4(C)[C@H]3CC[C@@]21C | inactive
O=C(NC(=O)c1c(F)cccc1F)Nc1ccc(Cl)cc1 | inactive
CC(C)C(=O)OCC(C)(C)C(OC(=O)C(C)C)C(C)C (centres undefined) | inactive
Cc1ccc(OP(=O)(Oc2ccc(C)cc2)Oc2ccc(C)cc2)cc1 | inactive
c1ccc(N=Nc2ccccc2)cc1 | inactive
CCOC(=S)S | inactive
CCOC(=O)C(C)OC(=O)c1cc(Oc2ccc(C(F)(F)F)cc2Cl)ccc1[N+](=O)[O-] (centres undefined) | inactive
CC(C)(OOC(C)(C)c1ccccc1)c1ccccc1 | inactive
CC(C)Oc1cc(-n2nc(C(C)(C)C)oc2=O)c(Cl)cc1Cl | inactive
NCc1cccnc1 | inactive

Assay: A CellTox Green Cytotoxicity Assay to monitor cytotoxicity in HepG2 cells - 24 hour (AID 1224878); note: nearly all actives have a fitted effect of over 45% in size
Details: CellTox Green fluorescence; series mostly up to 76.8 µM
How it was run: (§1)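 Cells and non-lytic dye reagent are dispensed together (600 HepG2 cells/well) and incubated 5 h before DMSO compound transfer. Kinetic fluorescence is then recorded in the same wells during 40 h at 37 C.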

SMILES | Potency
Nc1ccc(Cl)cc1N | inactive and 21.9 µM (active)
O=[N+]([O-])c1ccc(O)c([N+](=O)[O-])c1 | inactive
C=C(C)C(=O)OCC1CO1 (centres undefined) | inactive
c1ccc(P(c2ccccc2)c2ccccc2)cc1 | inactive
Clc1nc(Cl)nc(Cl)n1 | inactive
CCC(C)(c1ccc(O)cc1)c1ccc(O)cc1 | inactive
Nc1cccnc1 | inactive
Cc1c(COC(=O)[C@@H]2[C@H](/C=C(\Cl)C(F)(F)F)C2(C)C)cccc1-c1ccccc1 | inactive
Oc1ccc(-c2ccccc2)cc1 | inactive and 49 µM (active)
CN(C)C(=O)Nc1ccc(Cl)cc1 | inactive
Oc1cc(Cl)ccc1Cl | inactive
Oc1c(Cl)c(Cl)c(Cl)c(Cl)c1Cl | inactive
S=C1NCCN1 | inactive
Cc1ccc(N)c(N)c1 | inactive
CC(C)(C)c1ccccc1O | 49.5 µM (active)
Nc1ccncc1 | inactive
O=Cc1ccco1 | inactive
Cc1ccc2c(c1N)C(=O)c1ccccc1C2=O | inactive
CCOc1cc(Oc2ccc(C(F)(F)F)cc2Cl)ccc1[N+](=O)[O-] | inactive

SMILES | Potency
ClC1C(Cl)C(Cl)C(Cl)C(Cl)C1Cl (centres undefined) | inactive and 43.6 µM (active)
CC(C)NC(C)C | inactive
O=C(Nc1ccc(Br)cc1)c1cc(Br)cc(Br)c1O | 38.9 µM (active)
C#CCOS(=O)OC1CCCCC1Oc1ccc(C(C)(C)C)cc1 (centres undefined) | inactive
CC(C)=CC1C(C(=O)OCc2coc(Cc3ccccc3)c2)C1(C)C (centres undefined) | inactive
Brc1ccc(Oc2cc(Br)c(Br)cc2Br)c(Br)c1 | inactive
Cc1cccc(N)c1N | inactive
CN(C)c1ccc(C(=O)c2ccc(N(C)C)cc2)cc1 | inactive
C#C[C@]1(O)CC[C@H]2[C@@H]3CCC4=CC(=O)CC[C@]4(C)[C@H]3CC[C@@]21C | inactive
O=C(NC(=O)c1c(F)cccc1F)Nc1ccc(Cl)cc1 | inactive
CC(C)C(=O)OCC(C)(C)C(OC(=O)C(C)C)C(C)C (centres undefined) | inactive
Cc1ccc(OP(=O)(Oc2ccc(C)cc2)Oc2ccc(C)cc2)cc1 | inactive
c1ccc(N=Nc2ccccc2)cc1 | inactive
CCOC(=S)S | inactive
CCOC(=O)C(C)OC(=O)c1cc(Oc2ccc(C(F)(F)F)cc2Cl)ccc1[N+](=O)[O-] (centres undefined) | inactive
CC(C)(OOC(C)(C)c1ccccc1)c1ccccc1 | inactive
CC(C)Oc1cc(-n2nc(C(C)(C)C)oc2=O)c(Cl)cc1Cl | inactive
NCc1cccnc1 | inactive

Assay: A CellTox Green Cytotoxicity Assay to monitor cytotoxicity in HepG2 cells - 40 hour (AID 1224879); note: nearly all actives have a fitted effect of over 40% in size
Details: CellTox Green fluorescence; series mostly up to 76.8 µM
How it was run: as §1

SMILES | Potency
Nc1ccc(Cl)cc1N | 10.2 µM (active) and 21.9 µM (active)
O=[N+]([O-])c1ccc(O)c([N+](=O)[O-])c1 | inactive
C=C(C)C(=O)OCC1CO1 (centres undefined) | inactive
c1ccc(P(c2ccccc2)c2ccccc2)cc1 | inactive
Clc1nc(Cl)nc(Cl)n1 | inactive
CCC(C)(c1ccc(O)cc1)c1ccc(O)cc1 | inactive
Nc1cccnc1 | inactive
Cc1c(COC(=O)[C@@H]2[C@H](/C=C(\Cl)C(F)(F)F)C2(C)C)cccc1-c1ccccc1 | inactive
Oc1ccc(-c2ccccc2)cc1 | inactive and 49 µM (active)
CN(C)C(=O)Nc1ccc(Cl)cc1 | inactive
Oc1cc(Cl)ccc1Cl | inactive
Oc1c(Cl)c(Cl)c(Cl)c(Cl)c1Cl | inactive
S=C1NCCN1 | inactive
Cc1ccc(N)c(N)c1 | inactive
CC(C)(C)c1ccccc1O | 49.5 µM (active) and 49 µM (active)
Nc1ccncc1 | inactive
O=Cc1ccco1 | inactive
Cc1ccc2c(c1N)C(=O)c1ccccc1C2=O | inactive

SMILES | Potency
CCOc1cc(Oc2ccc(C(F)(F)F)cc2Cl)ccc1[N+](=O)[O-] | inactive
ClC1C(Cl)C(Cl)C(Cl)C(Cl)C1Cl (centres undefined) | inactive and 38.9 µM (active)
CC(C)NC(C)C | inactive
O=C(Nc1ccc(Br)cc1)c1cc(Br)cc(Br)c1O | 19.4 µM (active) and 24.5 µM (active) and 23.9 µM (active)
C#CCOS(=O)OC1CCCCC1Oc1ccc(C(C)(C)C)cc1 (centres undefined) | inactive
CC(C)=CC1C(C(=O)OCc2coc(Cc3ccccc3)c2)C1(C)C (centres undefined) | inactive
Brc1ccc(Oc2cc(Br)c(Br)cc2Br)c(Br)c1 | inactive
Cc1cccc(N)c1N | inactive
CN(C)c1ccc(C(=O)c2ccc(N(C)C)cc2)cc1 | 5.44 µM (active) and 1.95 µM (active)
O=C(NC(=O)c1c(F)cccc1F)Nc1ccc(Cl)cc1 | inactive
CC(C)C(=O)OCC(C)(C)C(OC(=O)C(C)C)C(C)C (centres undefined) | inactive
Cc1ccc(OP(=O)(Oc2ccc(C)cc2)Oc2ccc(C)cc2)cc1 | 4.36 µM (active) and inactive
c1ccc(N=Nc2ccccc2)cc1 | inactive
CCOC(=S)S | inactive
CCOC(=O)C(C)OC(=O)c1cc(Oc2ccc(C(F)(F)F)cc2Cl)ccc1[N+](=O)[O-] (centres undefined) | inactive
CC(C)(OOC(C)(C)c1ccccc1)c1ccccc1 | inactive
CC(C)Oc1cc(-n2nc(C(C)(C)C)oc2=O)c(Cl)cc1Cl | inactive
NCc1cccnc1 | inactive
